About 83,000 compounds went through this panel and 20% of them were active in at least one assay; those are over-represented in the sample as a whole.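 Each cell line was grown in a 96-well plate and treated with one concentration of compound for 48 hours. Values below 10 were considered active.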 Activity calls are given as the source filed them.
System: TK-10 renal
Assay: NCI-60 one-dose screen, 48 h (100 = growth as untreated, 0 = no growth, -100 = all killed)
Settings: 10 µM unless noted

Row | Structure (SMILES) | growth
1 | Cc1ccc2c(C(C[N+](=O)[O-])c3ccccc3)c(-c3ccccc3)[nH]c2c1 (configuration not stated) | 43.7% [9.5 µM] (inactive)
2 | O=C1c2cccc3cccc(c23)C(=O)N1CCCCCN1CCN(CCCCCOc2ccc(-c3nc4ccc(N5CCOCC5)cc4[nH]3)cc2)CC1 | 106% (inactive)
3 | COc1ccc(/C=C(\C#N)C(=O)Nc2cccc(Nc3nc(SC)nc(-c4cccc([N+](=O)[O-])c4)c3C#N)c2)cc1OC | 176% (inactive)
4 | O=C1Nc2ccc(Br)cc2C12Oc1ccccc1C1CC(c3ccc(F)cc3)=NN12 (configuration not stated) | 121% (inactive)
5 | CSc1nc(-c2cccc(NC(=O)CCl)c2)c(C#N)c(=O)n1C | 117% (inactive)
6 | Oc1cccc2ccc(N/N=C/c3cc(CN4CCOCC4)c(O)c4ncccc34)nc12 | 23% (inactive)
7 | CC(C)(C)c1cc(C(C)(C)C)cc(S(=O)(=O)Nc2cc3ccccc3cc2C(=O)NCCN)c1 | 78.8% (inactive)
8 | COc1ccc(/C=C/c2nc3ccccc3nc2/C=C/c2ccc(OC)cc2)cc1 | 95.8% (inactive)
9 | COc1cc(/C=C/c2cc(/C=C/c3ccc(O)c(OC)c3)n(-c3c(Cl)cccc3Cl)c(=O)n2)ccc1O | 86% (inactive)
10 | Cc1cc(C)nc(SC2=C(Nc3cc(Cl)ccc3O)C(=O)N(Cc3ccccc3)C2=O)n1 | 23.8% [30 µM] (inactive)
11 | CC(C)(C)CC(C)(C)c1ccc(OCCOCC[N+](C)(C)Cc2ccccc2)cc1 | -0.335% (active)
12 | O=C(NCCN1CCOCC1)Nc1ccc(-c2cc3c(Nc4ccc(Oc5cccc(C(F)(F)F)c5)c(Cl)c4)ncnc3s2)cc1 | 49.8% (inactive)
